# Compound activity (PubChem)
# 12-LOX inh = Primary qHTS assay for inhibitors of human arachidonate 12S-lipoxygenase (ALOX12): Round 2. Polyunsaturated fatty acid lipoxygenase ALOX12 (Homo sapiens), P18054. purified 12hLO, xylenol orange hydroperoxide absorbance. Potency, µM (highest dose often 108 µM), without a hit: at the top dose activity change, negative = inhibition, actives largely listed as inhibitors. actives 1.1% (n = 580,000)
# Target sequence (P18054 whole entry, looked up): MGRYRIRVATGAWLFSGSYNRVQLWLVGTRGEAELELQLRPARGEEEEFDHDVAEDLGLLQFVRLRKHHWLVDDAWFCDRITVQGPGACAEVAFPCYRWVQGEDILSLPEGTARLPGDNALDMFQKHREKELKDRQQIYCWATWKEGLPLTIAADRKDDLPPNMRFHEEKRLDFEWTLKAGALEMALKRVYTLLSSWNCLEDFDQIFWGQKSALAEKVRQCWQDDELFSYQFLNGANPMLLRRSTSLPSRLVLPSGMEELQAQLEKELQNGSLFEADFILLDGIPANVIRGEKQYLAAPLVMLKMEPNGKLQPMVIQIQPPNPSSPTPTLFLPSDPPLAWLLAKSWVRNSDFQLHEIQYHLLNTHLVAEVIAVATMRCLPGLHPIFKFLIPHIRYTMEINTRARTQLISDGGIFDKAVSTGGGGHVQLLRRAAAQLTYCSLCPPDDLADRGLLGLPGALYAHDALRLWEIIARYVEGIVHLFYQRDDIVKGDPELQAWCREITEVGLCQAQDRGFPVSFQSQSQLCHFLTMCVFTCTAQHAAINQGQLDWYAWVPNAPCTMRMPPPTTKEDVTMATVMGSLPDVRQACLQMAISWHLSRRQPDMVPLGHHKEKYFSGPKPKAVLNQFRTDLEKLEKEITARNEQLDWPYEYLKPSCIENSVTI
#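 Purified human 12hLO at 150 nM in 25 mM Hepes, 0.01% Triton X-100, pH 7.0, preincubated 15 min at room temperature with compound. Reaction started with 40 uM arachidonic acid, 30 min at room temperature. Hydroperoxide measured by Fe-xylenol orange, 573/405 nm absorbance ratio.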
# DT40 TDP1 no CPT = qHTS for Inhibitors of human tyrosyl-DNA phosphodiesterase 1 (TDP1): qHTS in cells in absence of CPT; Potency, µM (series often up to 46.2 µM), inactives show at the highest dose activity change, negative = growth inhibition, usual class: inhibitors; AID 686978, 2013; actives 15% (n = 420,000); DT40 Tdp1-/- hTDP1 cells, no CPT, ATP luminescence, 48 h; also: nearly all actives have a fitted effect of over 55% in size
#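 Growth of hTDP1-complemented DT40 Tdp1-knockout cells is measured by ATP luminescence after at least 48 hr compound exposure at 37 °C, with DMSO substituting for the 20 nM CPT used in the parallel screen.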
# ELG1 repair inh = qHTS screen for small molecules that inhibit ELG1-dependent DNA repair in human embryonic kidney (HEK293T) cells expressing luciferase-tagged ELG1 | HEK293T ELG1-luciferase reporter, luminescence, 16 h; DNA damage induced by 5-fluorouridine | Potency, µM (highest dose often 46.1 µM), without a hit: at the top dose activity change, negative = inhibition, usual class: inhibitors | actives 2.3% (n = 330,000) | AID 504467, 2011; also: nearly all actives have a fitted effect of over 55% in size
#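 Quantitative HTS, concentration-response format. 2,000 cells/well co-treated with 5-fluorouridine and compound, 16 hr in 5% CO2 at 37 °C; ONE-Glo luminescence read after 30 min.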
# Gal4-VP16 FLuc = VP16 counterscreen qHTS for inhibitors of ROR gamma transcriptional activity. Drosophila S2 Gal4-VP16 UAS-luciferase, luminescence, 20 h. Potency, µM (top dose mostly 53.6 µM), inactives show at the highest dose activity, negative = inhibition, most hits filed as inhibitors. actives 3.5% (n = 310,000). AID 2546, 2010;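 also: Gal4-VP16 expression switched on by copper sulfate through the metallothionein promoter; nearly all actives have a fitted effect of over 50% in size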
# RORgamma inh = qHTS for inhibitors of ROR gamma transcriptional activity | Nuclear receptor ROR-gamma (Mus musculus), P51450 | AID 2551, 2010 | actives 5.4% (n = 310,000) | Potency, µM (top dose mostly 53.6 µM), without a hit: at the highest dose activity change, negative = inhibition, most hits filed as inhibitors | Drosophila S2 Gal4-RORgamma UAS-luciferase reporter, 20 h; also: nearly all actives have a fitted effect of over 60% in size
#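 A Gal4/UAS one-hybrid system in insect cells: metallothionein-promoter Gal4–ROR gamma fusion plus Photinus luciferase reporter. Copper sulfate 700 uM final, 20 hr ambient incubation, luminescent detection after 10 min with reagent.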
# TDP1 cell CPT = qHTS for Inhibitors of human tyrosyl-DNA phosphodiesterase 1 (TDP1): qHTS in cells in presence of CPT; chicken DT40 Tdp1-/-;hTDP1 cells + 20 nM CPT, ATP luminescence, 48 h; Potency, µM (top dose mostly 46.2 µM), without a hit: at the top dose activity change, negative = growth inhibition, most hits filed as inhibitors; actives 12% (n = 420,000); also: nearly all actives have a fitted effect of over 55% in size
#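 Chicken DT40 Tdp1-/- cells complemented with human TDP1, 400 cells/well, exposed to compounds plus 20 nM camptothecin for at least 48 h at 37 C; viability read as ATP content by CellTiter-Glo luminescence.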
# * hit, by the source's call; ? = inconclusive; / = no result given; [ ] = remark or other dose. Rows were chosen to be rich in hits. Some 15% of all compounds tested hit in one or more screens of this group. Calls follow the shape of the dose curve; as a rule, active = well fitted curve in the direction sought with a large enough effect; inconclusive = small, poorly fitted or top-dose-only effect, or another doubt; inactive = no such curve, though single readings can be large; an effect the other way counts as inactive or inconclusive. % is scaled to controls: 0 for no effect and ±100 for the full control effect; potency is read from the fitted curve at half-maximal effect.
SMILES,12-LOX inh,DT40 TDP1 no CPT,ELG1 repair inh,Gal4-VP16 FLuc,RORgamma inh,TDP1 cell CPT
CCOC(=O)c1csc(NC(=O)CCS(=O)(=O)c2ccc(Cl)cc2)n1,3.2%,18.4µM*,/,/,/,?
COc1ccccc1-c1cc(C(=O)Nc2cccnc2)no1,-4.1%,0.461µM*,?,-3.7%,-42.8%,0.461µM*
Cc1cccc(C)c1NC(=S)/N=C/N(C)C,0.0%,?,10.4%,5.0%[10 µM],20µM*,?
CNC(=O)[C@@H]1C[C@H](Oc2cccnc2)CN1S(=O)(=O)c1ccc(C#N)cc1,18.5%,/,/,/,/,/
COC(=O)c1ccc(C(=O)Nc2ccc(F)cc2)cc1,0.0%,8.2µM*,?,/,/,10.3µM*
CCN(CC)S(=O)(=O)c1cccc(NC(=O)c2ccc(Sc3nncn3C)c([N+](=O)[O-])c2)c1,-5.4%,23.1µM*,?,-5.1%,13.1%,16.4µM*
O=C(NCCn1cccc1-c1nc(-c2ccc3c(c2)OCO3)no1)c1ccc2c(c1)OCO2,30.4%,/,/,/,/,/
CN(Cc1ccccc1)C(=O)CSc1nc2ccccc2n1Cc1ccccc1F,?,6.51µM*,/,/,/,?
O=C(NC1CCN(C(=O)N2CC3CC(C2)[C@H]2CCCC(=O)N2C3)CC1)C1CC1 (some centres undefined),-8.1%,/,/,/,/,/
COC[C@@H]1CN(S(=O)(=O)Cc2ccccc2)C[C@H]1c1ccncc1,4.5%,/,/,/,/,/
CN(C)NC(=S)NC(=O)C12CC3CC(CC(C3)C1)C2,?,8.2µM*,13.8%,2.82µM*,1µM*,4.11µM*
Cc1ccc(Nc2cc(C)nc3c(-c4ccccc4)cnn23)cc1,45.2%,/,/,/,/,/
CCOc1ccccc1NC(=O)c1oc2ccccc2c1NC(=O)C1CCCO1 (centres undefined),-11.1%,9.2µM*,7.3µM*,-14.0%,-36.5%,16.4µM*
Cc1ccc(NC(=O)C2CCCN(c3ncnc4c3nc3n4CCCCC3)C2)cc1F (centres undefined),-26.5%,23.1µM*,/,/,/,18.4µM*
CC(=O)c1c(C)[nH]c(C(=O)CN2CCN(S(=O)(=O)c3ccccc3[N+](=O)[O-])CC2)c1C,-4.3%,13µM*,?,/,/,20.6µM*
CCN1CCN(c2ccc(S(=O)(=O)N3CCCCC3)cc2NC(=O)c2ccc(C)c(C)c2)CC1,190.8%,23.1µM*,/,/,/,?
CC(=O)Nc1ccc2nc(NC(=O)c3ccco3)sc2c1,8.8%,?,?,-24.9%,?,?
CC1CCC(NC(=O)COC(=O)c2cc3ccccc3[nH]2)CC1 (centres undefined),-1.7%,/,/,/,/,/
COCCNc1nc(C)nc2c1nc(-c1ccccc1)n2CCN1CCCCC1,/,/,/,-2.4%,-32.5%,/
Cc1[nH]c(SCC(=O)NCCc2ccccc2)nc1Cc1ccccc1,-62.9%,/,/,/,/,/
O=C(Cc1cccs1)N/N=C\c1ccc([N+](=O)[O-])s1,-4.4%,20.6µM*,14.6µM*,?,?,8.2µM*
Cc1ccc(NC(=O)CC2C=CCC2)cc1C (centres undefined),-20.6%,/,/,/,/,/
COc1ccc(CCNC(=O)C(C)C)cc1,-35.5%,/,/,/,/,/
Cc1ccc(S(=O)(=O)N2CCCc3cc(NC(=O)c4ccc(C(F)(F)F)cc4)ccc32)cc1,-66.0%,20.6µM*,/,/,/,?
COc1ccc(CNc2cccc3[nH]c(C(F)(F)F)nc23)cc1,5.4%,?,?,-4.7%,?,?
